# PubChem BioAssay (EPA / NIEHS)
# Results filed as inconclusive are left out. The source made the active and inactive calls. Rule for the calls: active = hit-call score of the fitted dose curve at least 0.9, where 1 is the maximum; inconclusive = response in the unintended direction; inactive = score below 0.9.
# Molecular target: Hepatocyte nuclear factor 4-alpha (Homo sapiens) (UniProt P41235)
# Test: ATG_HNF4a_TRANS: Attagene TRANS-FACTORIAL HepG2 Assay for human Hepatocyte Nuclear Factor 4 alpha (HNF4a) (AID 2282982)
# Settings: HepG2 HNF4a transactivation reporter, mRNA readout
# Outline: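 HepG2 cells transiently transfected with multiplexed GAL4-UAS reporter units responsive to chimeric NR-GAL4 proteins; compound exposure 24 h. Reporter mRNA quantified by RT-PCR, 6-FAM labelling, HpaI digestion and capillary electrophoresis; gain of signal versus DMSO baseline.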
# Chain of Hepatocyte nuclear factor 4-alpha (Homo sapiens) (P41235 whole entry, looked up): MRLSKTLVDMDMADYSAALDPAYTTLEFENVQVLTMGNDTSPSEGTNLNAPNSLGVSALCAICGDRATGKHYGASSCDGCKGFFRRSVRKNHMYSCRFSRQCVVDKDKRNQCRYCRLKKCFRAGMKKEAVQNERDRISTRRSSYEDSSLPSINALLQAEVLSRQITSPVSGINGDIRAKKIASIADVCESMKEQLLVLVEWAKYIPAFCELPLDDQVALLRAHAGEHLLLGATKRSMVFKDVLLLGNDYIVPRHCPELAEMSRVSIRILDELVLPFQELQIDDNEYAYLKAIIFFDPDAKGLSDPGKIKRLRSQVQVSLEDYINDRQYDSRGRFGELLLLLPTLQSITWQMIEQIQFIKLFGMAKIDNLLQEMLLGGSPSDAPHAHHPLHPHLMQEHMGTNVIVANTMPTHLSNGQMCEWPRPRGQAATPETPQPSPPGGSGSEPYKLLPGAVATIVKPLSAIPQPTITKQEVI
row,SMILES,outcome
1,Cc1occc(=O)c1OC(=O)C(C)C,inactive
2,O=C(O)c1cccnc1C(=O)O,inactive
3,CCC(C)c1cc([N+](=O)[O-])cc([N+](=O)[O-])c1OC(=O)OC(C)C (stereo not drawn),inactive
4,CCOc1ccc(NC(=O)CC(C)O)cc1 (stereo not drawn),inactive
5,OC[C@H]1O[C@@H]2O[C@H]3[C@H](O)[C@@H](O)[C@@H](O[C@H]4[C@H](O)[C@@H](O)[C@@H](O[C@H]5[C@H](O)[C@@H](O)[C@@H](O[C@H]6[C@H](O)[C@@H](O)[C@@H](O[C@H]7[C@H](O)[C@@H](O)[C@@H](O[C@H]8[C@H](O)[C@@H](O)[C@@H](O[C@H]9[C@H](O)[C@@H](O)[C@@H](O[C@H]1[C@H](O)[C@H]2O)O[C@@H]9CO)O[C@@H]8CO)O[C@@H]7CO)O[C@@H]6CO)O[C@@H]5CO)O[C@@H]4CO)O[C@@H]3CO,inactive
6,CC1(C)O[C@@H]2[C@@H](CO[C@@]3(COS(N)(=O)=O)OC(C)(C)O[C@@H]23)O1,inactive
7,C[N+](C)(C)CCCCCC[N+](C)(C)C,inactive
8,COc1ccc(N=Nc2cc(C)c(N=Nc3ccc(S(=O)(=O)O)cc3)cc2OC)cc1,inactive
9,COC(=O)C=C(C)CCC=C(C)C,inactive
10,CCCCC(CC)COC(C)=O (stereo not drawn),inactive
11,COCCOC(=O)c1ccccc1C(=O)OCCOC,inactive
12,CCCCCCCCCC(=O)OC,inactive
13,Cc1c(Cl)cccc1[N+](=O)[O-],inactive
14,Nc1ccc2c(O)cc(S(=O)(=O)O)cc2c1,inactive
15,O=CCc1ccccc1,inactive
16,C=C(C)C(=O)OCCOCCOCCOCCOC(=O)C(=C)C,inactive
17,[O-]n1ccccc1=S.[O-]n1ccccc1=S.[Zn+2],inactive
18,CC(=O)Nc1ccc(C(=O)CCl)cc1,inactive

# Tested on: not listed separately
# Test: ATG_M_06_TRANS: Attagene TRANS-FACTORIAL HepG2 Assay for M06 Transcription Factor (Internal Marker) (AID 2282983);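 note: reporter transcript level by RT-PCR then capillary electrophoresis fluorescence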
# Settings: HepG2 Attagene TRANS M06 internal marker reporter
# Outline: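 After a 24 h chemical treatment of transfected HepG2, RNA underwent DNase I treatment, reverse transcription and reporter-specific PCR; labelled, HpaI-digested products were sized by capillary electrophoresis. Signal increase relative to DMSO defined activity.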
row,SMILES,outcome
1,CCCCSCCCC,inactive
2,CCCCC1(COC(=O)CCC(=O)O)C(=O)N(c2ccccc2)N(c2ccccc2)C1=O,inactive
3,CCCOC(=O)c1c(Cl)c(Cl)c(Cl)c(Cl)c1C(=O)OCCC,inactive
4,Cc1cccc(Nc2ccccc2)c1,inactive
5,O=Cc1ccccc1S(=O)(=O)O,inactive
6,CS(=O)(=O)OCCCCOS(C)(=O)=O,inactive
7,CC1(C)O[C@@H]2[C@@H](CO[C@@]3(COS(N)(=O)=O)OC(C)(C)O[C@@H]23)O1,inactive
8,CCC(=O)OCCOc1ccccc1,inactive
9,C[N+](C)(C)CCCCCC[N+](C)(C)C,inactive
10,COC(=O)C=C(C)CCC=C(C)C,inactive
11,CC(C)OCCO,inactive
12,COCCOC(=O)c1ccccc1C(=O)OCCOC,inactive
13,Cc1ccc(OC(=O)c2ccccc2O)cc1,inactive
14,Nc1ccc2c(O)cc(S(=O)(=O)O)cc2c1,inactive
15,O=CCc1ccccc1,inactive
16,CC(C)CCCCCCc1ccc(OCCOCCO)cc1,inactive
17,C=C(C)C(=O)OCCOCCOCCOCCOC(=O)C(=C)C,inactive
18,[O-]n1ccccc1=S.[O-]n1ccccc1=S.[Zn+2],inactive
19,O=[N+]([O-])c1cccc(Cl)c1,inactive
20,CC(=O)Nc1ccc(C(=O)CCl)cc1,inactive
21,Cc1ccc(-c2ccccc2)cc1,inactive

# Tested on: not listed separately
# Test: ATG_M_32_TRANS: Attagene TRANS-FACTORIAL HepG2 Assay for M32 Transcription Factor (Internal Marker) (AID 2282984);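 note: transcript level of a background control reporter unit measured by RT-PCR and capillary electrophoresis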
# Settings: HepG2 Attagene TRANS M32 internal marker reporter
# Outline: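 HepG2 cells transiently transfected with multiple GAL4-UAS reporter transcription units, dosed for 24 hours; reporter mRNA quantified by RT-PCR, 6-FAM primer extension, HpaI digestion and capillary electrophoresis. Gain-of-signal fitted versus DMSO baseline; internal background-control marker.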
row,SMILES,outcome
1,CCCCSCCCC,inactive
2,Cc1occc(=O)c1OC(=O)C(C)C,inactive
3,CC1CC(O)CC(C)(C)C1 (stereo not drawn),inactive
4,CCCOC(=O)c1c(Cl)c(Cl)c(Cl)c(Cl)c1C(=O)OCCC,inactive
5,CC(C)CCOC(=O)c1ccccc1,inactive
6,O=C(O)c1cccnc1C(=O)O,inactive
7,CCC(C)c1cc([N+](=O)[O-])cc([N+](=O)[O-])c1OC(=O)OC(C)C (stereo not drawn),inactive
8,Brc1ccc(Br)c(Br)c1,inactive
9,CS(=O)(=O)OCCCCOS(C)(=O)=O,inactive
10,CCC(=O)OCCOc1ccccc1,inactive
11,COc1ccc(N=Nc2cc(C)c(N=Nc3ccc(S(=O)(=O)O)cc3)cc2OC)cc1,inactive
12,COC(=O)C=C(C)CCC=C(C)C,inactive
13,CC(=O)OCCCc1ccccc1,inactive
14,Cc1ccc(OC(=O)c2ccccc2O)cc1,inactive
15,O=CCc1ccccc1,inactive
16,[O-]n1ccccc1=S.[O-]n1ccccc1=S.[Zn+2],inactive

# Molecular target: Nuclear receptor subfamily 4 group A member 2 (Homo sapiens) (UniProt P43354)
# Test: ATG_NURR1_TRANS: Attagene TRANS-FACTORIAL HepG2 Assay for human Nuclear Receptor Related Protein 1 (NURR1) (AID 2282985)
# Settings: HepG2 Attagene TRANS reporter, mRNA readout
# Outline: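 HepG2 cells transiently transfected with GAL4-UAS reporter units and chimeric NR-Gal4 constructs; chemical exposure 24 h. Reporter mRNA quantified by RT-PCR, fluorescent labelling and capillary electrophoresis; gain of signal fitted relative to DMSO baseline.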
# Chain of Nuclear receptor subfamily 4 group A member 2 (Homo sapiens) (P43354 whole entry, looked up): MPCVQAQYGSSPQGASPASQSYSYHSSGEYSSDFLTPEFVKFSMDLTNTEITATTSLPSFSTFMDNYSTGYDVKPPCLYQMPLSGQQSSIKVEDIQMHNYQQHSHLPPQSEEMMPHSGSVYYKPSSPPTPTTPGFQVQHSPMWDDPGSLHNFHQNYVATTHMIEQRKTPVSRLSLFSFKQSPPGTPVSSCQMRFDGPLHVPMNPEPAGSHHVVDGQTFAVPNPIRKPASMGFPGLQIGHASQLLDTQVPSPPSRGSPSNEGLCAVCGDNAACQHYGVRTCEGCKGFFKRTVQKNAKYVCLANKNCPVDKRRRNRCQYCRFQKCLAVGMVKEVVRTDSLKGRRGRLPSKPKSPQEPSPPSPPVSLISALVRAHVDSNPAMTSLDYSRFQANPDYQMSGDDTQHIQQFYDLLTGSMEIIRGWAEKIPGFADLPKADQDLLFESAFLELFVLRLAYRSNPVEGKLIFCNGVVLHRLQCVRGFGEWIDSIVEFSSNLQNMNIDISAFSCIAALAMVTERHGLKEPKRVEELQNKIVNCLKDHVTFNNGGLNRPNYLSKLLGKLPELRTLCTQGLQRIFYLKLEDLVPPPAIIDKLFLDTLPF
SMILES,outcome,AC50
CCCCC1(COC(=O)CCC(=O)O)C(=O)N(c2ccccc2)N(c2ccccc2)C1=O,inactive,
Cc1occc(=O)c1OC(=O)C(C)C,inactive,
CCCOC(=O)c1c(Cl)c(Cl)c(Cl)c(Cl)c1C(=O)OCCC,inactive,
CCC(C)c1cc([N+](=O)[O-])cc([N+](=O)[O-])c1OC(=O)OC(C)C (stereo not drawn),,27.1 µM (active)
Cc1cccc(Nc2ccccc2)c1,inactive,
O=Cc1ccccc1S(=O)(=O)O,inactive,
CCOc1ccc(NC(=O)CC(C)O)cc1 (stereo not drawn),inactive,
CC1(C)O[C@@H]2[C@@H](CO[C@@]3(COS(N)(=O)=O)OC(C)(C)O[C@@H]23)O1,inactive,
CCC(=O)OCCOc1ccccc1,inactive,
C[N+](C)(C)CCCCCC[N+](C)(C)C,inactive,
CCCCOCC,inactive,
OCC(O)c1ccccc1 (stereo not drawn),inactive,
CC(C)OCCO,inactive,
Cc1ccc(OC(=O)c2ccccc2O)cc1,inactive,
Nc1ccc2c(O)cc(S(=O)(=O)O)cc2c1,inactive,
O=CCc1ccccc1,inactive,
CC(=O)Nc1ccc(C(=O)CCl)cc1,inactive,
Cc1ccc(-c2ccccc2)cc1,inactive,
